ALDH1A1 inh-1 = inhibitors of human aldehyde dehydrogenase 1A1; P00352; Purified ALDH1A1, NADH fluorescence, propionaldehyde substrate; 220,000 tested, 7.3% active; Potency, µM (top dose mostly 75.3 µM), for inactives: at the highest dose activity, negative = inhibition, hits mostly inhibitors; AID 1030; active means well fitted inhibition curve with a large enough effect, not every such curve was filed as active; inconclusive means small, poorly fitted or top-dose-only effect, or another doubt; inactive means no such curve, though single readings can be large or run the other way;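 further: potency means the concentration at half of the fitted maximal effect; plate controls were no enzyme wells and a reference inhibitor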
IMPase Li inh = membrane-permeable IMPase blocker, potentiated with lithium; CHO-M1 cells, IP1 TR-FRET (IP-One), carbachol + lithium; AID 1457; Potency, µM (doses to about 59.4 µM), for the others: top-dose activity, negative = IMPase inhibition, most hits filed as inhibitors; 210,000 tested, 0.35% active;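 further: IP1 builds up when IMPase is blocked and the TR-FRET signal falls; potency means the concentration at half of the fitted maximal effect; plate controls were basal vehicle for no effect and high inhibitor control for full effect; nearly all actives have a fitted effect of over 50% in size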
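Readout is a homogeneous TR-FRET IP1 immunoassay (Ex 320, Em 665 and 620), where raised cytosolic IP1 lowers signal. Cells were CHO-M1 treated 30 min at 37C with test compounds plus a little lithium; AC50 values came from Hill-equation fitting.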
ALOX12 inhib = blocks human 12-lipoxygenase activity; 150,000 tested, 0.12% active; P18054; purified 12-hLO, xylenol orange hydroperoxide absorbance; Potency, µM (top dose mostly 57.1 µM), for inactives: top-dose activity change, negative = inhibition, hits mostly inhibitors; AID 1452; further: potency means the concentration at half of the fitted maximal effect; on the % scale 0 is the no-effect control and ±100 the full control effect; nearly all actives have a fitted effect of over 55% in size
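Purified human 12hLO (150 nM final) was preincubated with compounds for 15 min at room temperature in 25 mM Hepes pH 7.0, 0.01% Triton X-100, then reacted with 40 uM arachidonic acid for 30 min. Hydroperoxide was detected with ferrous iron/xylenol orange.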
HPGD inh = blocks human HPGD enzyme activity | P15428 | purified HPGD, NADH fluorescence kinetic, PGE2 substrate | Potency, µM, inactives show at the highest dose activity change, negative = inhibition, actives largely listed as inhibitors | 150,000 tested, 4.3% active; active means well fitted inhibition curve with a large enough effect, not every such curve was filed as active; inconclusive means small, poorly fitted or top-dose-only effect, or another doubt; inactive means no such curve, though single readings can be large or run the other way; further: potency means the concentration at half of the fitted maximal effect; on the % scale 0 is the no-effect control and ±100 the full control effect
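NADH formation kinetics: reaction with 30 uM PGE2 and 1 mM NAD+ (final), 20 nM enzyme, Tris-HCl pH 8 with Tween 20, after 15 min compound preincubation at room temperature. Fluorescence change, last versus first of five reads.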
IMPase inh = cell-permeable inhibitors of inositol monophosphatase (IMPase); P97697; CHO-M1 cells, IP1 accumulation, HTRF TR-FRET ratio; inhibition (IP1 accumulation), % at 46.1 µM; 120,000 tested, under 10 active; AID 901; active means well fitted curve in the direction sought with a large enough effect in the signal ratio, not every such curve was filed as active; inconclusive means small, poorly fitted or top-dose-only effect, or a change in a side signal; inactive means no such curve, though single readings can be large or run the other way; the % refers to the signal ratio;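 further: cells stimulated with carbachol in lithium chloride buffer; plate controls were DMSO basal wells for no effect and reference inhibitor wells for full effect; higher means more IMPase inhibition seen as more IP1 and lower FRET ratio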
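Carbachol-driven Gq signalling in CHO-M1 cells (2000/well) generates IP1. Compounds that block IMPase raise IP1 and so reduce the FRET signal from Eu-anti-IP1 and d2-IP1 after a 10 min room-temperature lysis.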
NPSR antag = antagonists of human neuropeptide S receptor cAMP signaling. CHO-NPSR cells, cAMP TR-FRET, antagonist mode. Potency, µM (highest dose often 38.3 µM), for the others: at the top dose activity change, negative = inhibition, actives largely listed as inhibitors. 220,000 tested, 1% active. AID 1461; further: potency means the concentration at half of the fitted maximal effect; on the % scale 0 is the no-effect control and ±100 the full control effect; nearly all actives have a fitted effect of over 50% in size
Target sequence (Q6W5P4 whole entry, looked up): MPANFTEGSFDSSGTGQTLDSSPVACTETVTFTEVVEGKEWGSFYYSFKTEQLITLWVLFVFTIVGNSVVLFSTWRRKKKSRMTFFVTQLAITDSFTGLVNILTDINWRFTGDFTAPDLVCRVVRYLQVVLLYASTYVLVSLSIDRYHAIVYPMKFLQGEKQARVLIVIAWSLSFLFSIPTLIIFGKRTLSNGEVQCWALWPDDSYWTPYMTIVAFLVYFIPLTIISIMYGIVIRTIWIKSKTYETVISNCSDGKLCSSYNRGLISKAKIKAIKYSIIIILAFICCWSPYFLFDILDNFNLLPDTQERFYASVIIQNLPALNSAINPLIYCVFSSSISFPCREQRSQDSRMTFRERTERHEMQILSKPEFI
HPGD inh conf = human HPGD enzyme inhibition, confirmation; shares compounds with HPGD inh; recombinant HPGD, NADH fluorescence, PGE2 substrate; Potency, µM (titrated, usually from 57.1 µM), for the others: top-dose activity change, negative = inhibition, actives largely listed as inhibitors; 90 tested, 90% active; calls by dose curve
ALDH1A1 inh-2 = Inhibits human ALDH1A1, confirmation and counter-screen | shares compounds with ALDH1A1 inh-1 | purified ALDH1A1, NADH fluorescence, propionaldehyde/NAD+ | Potency, µM (highest dose often 57.1 µM), without a hit: at the highest dose activity change, negative = inhibition, usual class: inhibitors | 90 tested, 90% active; calls by dose curve
* marks the source's active call; other numbers are inactive results; ? = inconclusive; . = no result shown; [ ] = dose if it differs, or a comment. In the library only some 8.9% were active in any assay of this set; here they are far more common. Unless noted, the call rests on the fitted dose curve; in most records, active means well fitted curve in the direction sought with a large enough effect; inconclusive means small, poorly fitted or top-dose-only effect, or another doubt; inactive means no such curve, though single readings can be large; an effect the other way counts as inactive or inconclusive.

SMILES	ALDH1A1 inh-1	IMPase Li inh	ALOX12 inhib	HPGD inh	IMPase inh	NPSR antag	HPGD inh conf	others
CC(=O)Nc1ccccc1OP1(=O)COc2ccccc2OC1	2.5%	24.4%[38.3 µM]	2.1%	-5.3%	?	1.6%[46.1 µM]	-11.3%
CC1CC[C@@]2(OC1)OC1C(O)C3C4CC[C@H]5CC(O[C@@H]6O[C@@H](CO)[C@H](OC7OC(CO)C(O)C(OC8OCC(O)C(O)[C@H]8O)[C@@H]7O[C@@H]7OC(CO)[C@H](O)[C@@H](O[C@@H]8OC(CO)C(O)C(O)C8O)C7O)C(O)C6O)C(O)C[C@]5(C)C4CC[C@]3(C)C1C2C (stereo partly specified)	-3.8%	42.9%	-2.3%	-3.9%	.	.	.
Cc1ccc(-c2nc(N3CCOCC3)s[n+]2-c2ccccc2)cc1	2.51µM*	2.1%	-4.2%	0.159µM*	.	7.5%	3.16µM*
Cc1ccc(S(=O)(=O)NCCC(=O)Nc2ccc(Cl)cc2C(=O)c2ccccc2)cc1	?	23.7%	1.5%	-10.2%	9.3	-18.4%[46.1 µM]	.
COc1ccc2c(c1)CCC1C2CC[C@@]2(C)C1CC[C@@H]2NCCCCCCN1C(=O)C=CC1=O (stereo partly specified)	0.501µM*	15.0%	.	-11.6%	.	4.9%[46.1 µM]	.	ALDH1A1 inh-2=5.01µM*
N=C1c2ccccc2CN1NC(=O)c1ccc(Br)cc1	?	2.8%	1.4%	?	.	11.3%	.

Screening data (PubChem)
